Measurements published in PMC5540273 (PLoS ONE, 2017).

Legend:
Conditions in all cases: concentration: 1 μM, replicates: in singlicate; n = 1
PIK3C2G = system: PIK3C2G
PIK3CA = system: PIK3CA
PIK3CB = system: PIK3CB
PIK3CD = system: PIK3CD
PIK3CG = system: PIK3CG
PIK4CB = system: T1, PIK4CB
T1 construct: gene PI4KB

PIKFYVE = system: PIKFYVE
PIM1 = system: PIM1
PIM2 = system: PIM2
PIM3 = system: PIM3
PIP5K1A = system: PIP5K1A
PIP5K1C = system: PIP5K1C
PIP5K2B = system: PIP5K2B
PIP5K2C = system: T2, PIP5K2C
T2 construct: gene PIP4K2C

PKAC-alpha = system: T3, PKAC-alpha
T3 construct: gene PRKACA

PKAC-beta = system: T4, PKAC-beta
T4 construct: gene PRKACB

PKMYT1 = system: PKMYT1
PKN1 = system: PKN1
PKN2 = system: PKN2
PLK1 = system: PLK1
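Note: KINOMEscan kinase panel screen.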

Compound	%Inh (PIK3C2G) [%]	%Inh (PIK3CA) [%]	%Inh (PIK3CB) [%]	%Inh (PIK3CD) [%]	%Inh (PIK3CG) [%]	%Inh (PIK4CB) [%]	%Inh (PIKFYVE) [%]	%Inh (PIM1) [%]	%Inh (PIM2) [%]	%Inh (PIM3) [%]	%Inh (PIP5K1A) [%]	%Inh (PIP5K1C) [%]	%Inh (PIP5K2B) [%]	%Inh (PIP5K2C) [%]	%Inh (PKAC-alpha) [%]	%Inh (PKAC-beta) [%]	%Inh (PKMYT1) [%]	%Inh (PKN1) [%]	%Inh (PKN2) [%]	%Inh (PLK1) [%]
C[C@@H](Oc1cc(-n2cnc3cc(-c4ccnc(NCCS(C)(=O)=O)c4)ccc32)sc1C(N)=O)c1ccccc1Cl [GSK907232]	0	0	0	39	1	9	0	19	0	27	5	14	47	30	0	0	5	35	0	100
COCCOCCOc1cc2ncc3c4ccc(C#N)cc4[nH]c3c2cc1OC	12	0	0	0	0	0	47	29	94	49	36	63	74	60	0	0	28	17	63	0
O=C(O)C(F)(F)F.O=C(O)C(F)(F)F.O=c1[nH]ccc2nc(N[C@@H]3CCCNC3)nc(Nc3ccc(S(=O)(=O)N4CCOCC4)cc3)c12 [GSK2177277]	0	0	0	0	80	59	69	97.5	98.8	99.8	72	76	94.4	89	82	86	0	85	96.1	38
CN(C)S(=O)(=O)c1cc(-c2ccc3nccc(-c4cccc(S(N)(=O)=O)c4)c3c2)cnc1N [GSK1669921]	96	100	96.6	98.8	99.9	96.5	96.6	19	0	12	0	36	21	85	3	10	0	57	0	33
CCc1ccc(-c2ccc3c(c2)-c2c(cnn2C)S(=O)(=O)N3C)cc1	0	5	0	0	2	12	53	1	0	0	0	24	0	77	0	12	30	2	0	0
Cn1cc(-c2ccc3c(c2)CCN3C(=O)Cc2cccc(Cl)c2)c2c(N)ncnc21 [GSK2606590]	0	0	15	0	39	0	0	31	0	8	0	22	10	1	7	5	9	0	0	7
Cl.c1ccc(-c2ccc3c(Nc4ccc5[nH]ncc5c4)ccnc3c2)nc1 [GW440137]	0	6	0	2	5	0	7	0	0	9	18	30	0	55	0	0	0	15	0	0
Cc1occc1-c1ncc(OC[C@@H](N)Cc2c[nH]c3ccccc23)cc1-c1ccc2[nH]nc(C)c2c1.O=C(O)C(F)(F)F [GSK682037]	0	0	0	0	0	0	0	39	97.4	64	75	19	40	0	99.8	99.5	7	28	64	0
COc1cc(Nc2nccc(-c3c(-c4cccc(NC(=O)c5c(F)cccc5F)c4)nn4ncccc34)n2)cc(OC)c1OC [GSK327238]	0	2	3	0	6	0	0	0	0	0	0	19	20	93.9	44	47	8	62	13	12
Cn1cc(-c2ccc3c(c2)CCN3C(=O)Cc2cccc(F)c2)c2c(N)ncnc21 [GSK2603358]	0	3	0	28	30	0	11	0	0	0	0	56	0	38	0	0	0	0	0	0
